HDAC3 inh: inhibitors of human histone deacetylase 3; O15379; recombinant HDAC3, fluorogenic peptide/trypsin coupled, fluorescence; inhibition, % at 8.3 µM; 320,000 tested, 0.15% active; in the data active = inhibition above about 26%, passing the limit was not always enough; inconclusive = no clear call, values can overlap the other calls
Target sequence (O15379 whole entry, looked up): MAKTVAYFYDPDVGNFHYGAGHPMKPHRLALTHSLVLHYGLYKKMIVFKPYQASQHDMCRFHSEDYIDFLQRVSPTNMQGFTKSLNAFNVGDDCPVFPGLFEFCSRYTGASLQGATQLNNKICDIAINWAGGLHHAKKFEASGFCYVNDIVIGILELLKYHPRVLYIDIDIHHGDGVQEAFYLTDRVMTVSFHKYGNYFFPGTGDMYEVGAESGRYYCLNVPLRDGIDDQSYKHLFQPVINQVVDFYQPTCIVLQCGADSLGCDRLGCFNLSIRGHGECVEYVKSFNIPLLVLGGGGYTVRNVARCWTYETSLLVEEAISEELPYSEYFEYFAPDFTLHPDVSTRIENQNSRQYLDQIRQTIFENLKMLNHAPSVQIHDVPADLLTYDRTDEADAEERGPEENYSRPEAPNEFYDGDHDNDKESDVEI
LANA-H2A inh: blocks KSHV LANA binding to histone H2A/H2B. Q9QR71. cell-free LANA-H2A/H2B peptide, fluorescence polarization. inhibition, % (no concentration beside the values). 320,000 tested, 0.6% active; in the data active = inhibition mostly above about 10%, no sharp cut-off; inactive = mostly below about 6.7%
DAGLB inh: diacylglycerol lipase beta (human) inhibition | Q8NCG7 | HEK293T DAGLB membrane lysate, EnzChek fluorogenic substrate | inhibition, % at 5.17 µM | 340,000 tested, 0.059% active | AID 504411; in the data active = inhibition above about 34%;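 also: 0% = enzyme with vehicle and 100% = wells lacking enzyme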
iPSC survival up: enhancers of human iPSC single-cell survival; 360,000 tested, 0.044% active; hiPSC single-cell survival, ATPlite luminescence; 100% = ROCK inhibitor wells, 0% = DMSO; survival enhancement, % at 20 µM; in the data active = survival enhancement above about 18%;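 also: cells exposed to compounds for 16 hours before the ATP read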
* hit, by the source's call; ? = inconclusive; nt = not tested or not shown; + = active, no number. An excerpt weighted towards active compounds, which were near 0.79% of everything screened.

SMILES	HDAC3 inh	LANA-H2A inh	DAGLB inh	iPSC survival up
O=C(NNC1=C(C(=O)C(F)(F)F)CCC1)c1ccccc1O	21	3	-5	-1
Cc1ccc(OCc2nnc(SCC(=O)CC(=O)Nc3ccccc3)o2)cc1	10	17*	3	-2
CCS(=O)(=O)N1Cc2ccccc2CC1C(=O)Nc1nnc(SCc2ccc(F)cc2)s1 (stereo unspecified)	4	4	3	-1
Cc1ccc(C2(CCNCc3ccc(N(C)C)cc3)CCOC(C(C)C)C2)cc1 (stereo unspecified)	-2	0	-1	-1
CCc1ccc(C(C)NC(=O)c2ccc(F)cc2)cc1 (stereo unspecified)	5	-1	-3	2
CCOC(=O)C1CCCN(C(=O)c2cc(CN3C(=O)c4ccccc4C3=O)ccc2OC)C1 (stereo unspecified)	-4	28*	-7	0
Cc1cc(C)cc(NC(=O)C(=S)NCc2ccccc2)c1	3	43*	-14	0
CC12COC3(C(=O)Nc4ccc5ccccc5c4)CC1CCC32C (stereo unspecified)	3	32*	-6	-1
O=C(COC(=O)/C=C/c1cccc(Cl)c1)NC1CCCC1	4	-12	-3	3
CC(C)(C)OC(=O)N[C@@H](Cc1ccccc1)c1nnc(S(=O)(=O)Cc2ccccc2)o1	76*	0	nt	nt
O=C(O)CSCCC(=O)Nc1ccc(F)cc1	4	28*	1	-2
CNc1nc(N(C)C)nc(N(C)C)n1	-3	7	2	2
Cc1ccccc1NS(=O)(=O)c1ccc(C(=O)NCC(c2ccccc2)N(C)C)cc1 (stereo unspecified)	6	6	-1	0
O=C1NC[C@@H](CCCCN2C[C@H](Cc3ccc(O)cc3)N(CCc3ccccc3)C(=O)C2=O)N(Cc2ccccc2)C1=O	nt	nt	nt	0
CCc1ccc(N2CSC3=C(C#N)C(c4cccs4)CC(=O)N3C2)cc1 (stereo unspecified)	17	-3	8	0
COc1cc2c3c(c1)C1(C(=O)N3C(C)(C)C=C2C)C(C#N)=C(N)Oc2cc(C)oc(=O)c21 (stereo unspecified)	nt	60*	2	1
C=CCN1C(=O)C2(OCCCO2)c2cccc(C)c21	0	-6	-2	0
CCCCc1c(O)c2ccccc2n(CCCC)c1=O	8	14*	2	3
COc1ccc(N2CSC3=C(C#N)C(c4cc(OC)c(OC)cc4OC)CC(=O)N3C2)c(OC)c1 (stereo unspecified)	38*	3	0	-3
CN1CCN(CCNC(=O)Nc2ccccc2C(F)(F)F)CC1	1	17*	0	-1
Cc1ccc(S(=O)(=O)n2c([N+](=O)[O-])cnc2C)cc1C	-1	12*	-3	-2
CC(C)C(C)NC(=O)CN1C(=O)NC2(CCCCCC2)C1=O (stereo unspecified)	3	3	0	-1
Cc1ccc(C(=O)NCCc2nnc3ccc(NCc4ccc5c(c4)OCO5)nn23)cc1	-4	-2	0	1
COc1ccc2oc(C(=O)N3CCN(C(=O)c4ccco4)CC3)c(C)c2c1	3	20*	-3	0
Cc1ccnc(NC(=O)COc2ccc3c(c2)CCC3)c1	-7	-6	-19	0
SMILES	HDAC3 inh	LANA-H2A inh	DAGLB inh	iPSC survival up
Cc1ccc(C(O)c2ncc(-c3ccccc3)[nH]2)c(C)c1 (stereo unspecified)	nt	nt	nt	1
CCOc1ccc(S(=O)(=O)NC2CCCCCC2)cc1	-1	2	-3	-2
Cc1ccccc1C(=O)c1cccn1CC(=O)NCc1cccc(Cl)c1	6	-1	-2	0
CNC(=O)c1ccc(NC(=O)CC2SC(N3CCCC3)=NC2=O)cc1 (stereo unspecified)	0	50*	1	0
CCCCN(CCCC)c1nc2ccccc2nc1C(C#N)C(=O)NCCCOC (stereo unspecified)	0	27*	-1	-3
CN(C)c1nc(-c2cn(CCC#N)c3ccccc23)cs1	1	5	-2	-1
Cc1cc(C)cc(NC(=O)N2CCCN(c3ncccc3[N+](=O)[O-])CC2)c1	-4	14*	-3	1
CCCN1C(=O)c2cccc3c(N4CCCCC4)ccc(c23)C1=O	0	13	-28	-2
COc1cccc(C(=O)NC2CC3CCCC(C2)N3CC(=O)Nc2ccccc2)c1 (stereo unspecified)	6	-4	-1	-2
O=C(Nc1ccc(Br)cc1)C1CCCN(C2=NS(=O)(=O)c3ccccc32)C1 (stereo unspecified)	1	3	-1	2
COc1ccc(N=Cc2nc(-c3ccccc3)oc2OC(C)=O)cc1	38*	0	-2	0
CC(C)c1ccc(CN2CCSCC2)cc1	-1	0	-2	0
O=C(N/C(=C/c1ccc([N+](=O)[O-])cc1)C(=O)N1CCOCC1)c1ccco1	-17	14*	2	3
CC1(C)CC(=O)C2=C(C1)NC1=C(C(=O)c3ccccc31)C2c1ccc(O)cc1 (stereo unspecified)	3	-2	22	1
CC1=Nc2ccccc2N=C(NC(=O)CN2CCN(c3ccccc3)CC2)C1c1ccccc1 (stereo unspecified)	5	-3	2	1
Cn1cnnc1SCc1ccc(C(=O)N/N=C(\CCC(=O)O)c2ccc(C(C)(C)C)cc2)cc1	-2	+	-2	-1
CCN(CC(=O)Nc1c(F)cccc1F)C(=O)CNC(=O)c1cccc(C)c1	6	2	2	-1
Cc1ccc2c(c1C)NC(C(=O)O)C1CC=CC21 (stereo unspecified)	?	27*	5	0
C=CCC[C@@H](Cc1ccc(F)cc1)C(=O)OC[C@@H](Cc1c[nH]c2ccccc12)NC(=O)[C@@H](CC=C)CC(=O)N[C@@H](CO)Cc1ccccc1	12	nt	1	-1
O=C(Cc1cccs1)Nc1cccc(C(=O)Nc2ccc(C(=O)O)cc2)c1	-9	51*	nt	-1
COC(=O)c1ccc(C(=O)OC)c(NC(=O)COC(=O)C2CC2C)c1 (stereo unspecified)	-7	21*	-9	-3
CC(=O)Oc1cccc(/C=C2\Sc3ccccc3C2=O)c1	4	14*	-8	-1
O=C(Nc1ccccc1C(=O)N/N=C/c1ccco1)c1ccc(Cl)cc1	7	+	-2	-2
CCOC(=O)C1=C(Nc2ccc(OC)cc2)C(N)=NC1=N	nt	nt	-3	-1
Cc1ccc(S(=O)(=O)NC(C(=O)OCC(=O)NC2CCS(=O)(=O)C2)C(C)C)cc1 (stereo unspecified)	2	-5	1	-1
CCNC(=S)Nc1ccc2ncoc2c1	2	31*	-2	0
CC(C)(C)NC(=O)C(c1ccc(O)cc1)N(C(=O)Cn1nnc(-c2ccc(F)cc2)n1)c1ccccc1F (stereo unspecified)	?	-2	2	-2

Screens from PubChem BioAssay.
